Most compounds without a hit are left out; they make up all but 1.3% or so of the library.
LANA DNA inh = inhibitors of KSHV C-LANA binding to DNA, primary screen, biochemical, fluorescence polarization, FAM-LBS DNA, MBP-C-LANA, single point | 340,000 tested, 0.078% active | Kaposi's sarcoma herpesvirus LANA C-terminal domain (residues 932-1162) DNA binding | inhibition, % at 9 µM;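 active = highest replicate inhibition at or above 60% at 9 µM, even if other replicates fall short; inactive = all replicates below 60% inhibition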;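 note: 0% = neutral control wells and 100% = 4 µM acridine orange control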
Bcl-xL primary = inhibitors of human Bcl-xL, primary screen, biochemical, fluorescence polarization, HTS; GST-Bcl-xL / FITC-Bim BH3 peptide fluorescence polarization; inhibition, % at 10.9 µM; 320,000 tested, 0.7% active;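 active = inhibition above the mean of all tested compounds plus 3 SD, cutoff set per campaign, cut at about 30% in these data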;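 note: 0% = DMSO wells and 100% = unlabeled Bim-BH3 peptide competitor; inhibitors lower millipolarization by displacing the labeled peptide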
eLon inh = inhibitors of E. coli Lon protease, primary screen, biochemical, fluorescence polarization; purified E. coli Lon protease; inhibition, % at 7.94 µM; 360,000 tested, 0.42% active; AID 602123, 2011; in the data active = inhibition above about 13%, passing the limit was not always enough;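 note: 0% = enzyme with probe and DMSO and 100% = no enzyme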
MCL1-BIM inh = inhibitors of MCL1 binding to BIM-BH3, primary screen, biochemical, fluorescence polarization; GST-MCL1 / FITC-Bim-BH3 fluorescence polarization; AID 2057, 2009; inhibition, % at 10.9 µM; Induced myeloid leukemia cell differentiation protein Mcl-1 (Homo sapiens), Q07820; 320,000 tested, 0.68% active;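 active = inhibition above the mean inhibition of all tested compounds plus 3 SD, set per campaign, cut at about 40% in these data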;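 note: 0% = DMSO wells and 100% = unlabeled Bim-BH3 peptide control; higher means more loss of mP so more displacement of Bim peptide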
GLD-1 TGE inh = GLD-1/TGE RNA complex disruptors, primary screen, biochemical, fluorescence polarization. 320,000 tested, 0.44% active. Female germline-specific tumor suppressor gld-1 (Caenorhabditis elegans), Q17339. inhibition, % at 5.96 µM. purified GLD-1 + fluorescein TGE RNA;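 active = percent inhibition above a per-plate cutoff, the plate mean of test compounds plus 3 SD, cut at about 30% in these data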;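 note: 0% = DMSO wells with GLD-1 and probe and 100% = wells lacking GLD-1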
Keap1 Nrf2 FP = Keap1-Nrf2 protein-protein interaction inhibitors, primary screen, biochemical, fluorescence polarization, single point | 340,000 tested, 0.15% active | Kelch-like ECH-associated protein 1 (Homo sapiens), Q14145 | Keap1 Kelch-Nrf2 peptide fluorescence polarization, 1536-well | inhibition, % at 9.4 µM; in the data active = inhibition above about 12%;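 note: human Keap1 Kelch domain with fluorescein labeled Nrf2 9mer peptide probe; 0% = neutral control wells and 100% = peptide positive control; higher means more block of Keap1 binding to Nrf2 peptide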
Target sequence (Q14145 whole entry, looked up, the tested form may be a part): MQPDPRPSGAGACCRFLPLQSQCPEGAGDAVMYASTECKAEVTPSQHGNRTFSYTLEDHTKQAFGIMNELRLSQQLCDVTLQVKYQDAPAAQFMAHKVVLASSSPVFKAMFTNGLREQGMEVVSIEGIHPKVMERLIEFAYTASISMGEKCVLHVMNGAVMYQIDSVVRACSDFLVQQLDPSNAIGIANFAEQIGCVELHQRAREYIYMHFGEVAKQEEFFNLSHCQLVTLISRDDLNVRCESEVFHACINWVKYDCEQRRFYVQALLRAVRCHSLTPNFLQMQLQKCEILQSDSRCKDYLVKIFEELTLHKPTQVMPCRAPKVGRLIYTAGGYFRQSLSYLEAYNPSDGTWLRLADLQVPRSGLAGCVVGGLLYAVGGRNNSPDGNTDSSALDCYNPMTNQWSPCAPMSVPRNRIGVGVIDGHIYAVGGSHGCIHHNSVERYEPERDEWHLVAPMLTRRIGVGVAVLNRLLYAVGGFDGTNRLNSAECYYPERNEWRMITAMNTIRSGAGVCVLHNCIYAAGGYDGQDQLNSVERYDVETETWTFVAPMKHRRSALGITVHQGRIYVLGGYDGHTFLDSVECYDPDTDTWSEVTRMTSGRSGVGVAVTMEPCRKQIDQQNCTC
BCLXL inh confirm = Bcl-xL inhibitors blocking Bim BH3 binding, confirmation, counter-screen for MCL1 inhibitor project, biochemical, fluorescence polarization. shares compounds with MCL1-BIM inh. GST-Bcl-xL / FITC-Bim BH3 peptide FP binding. inhibition, % at 10.9 µM. 1,700 tested, 54% active;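 active = inhibition above a cutoff equal to the mean inhibition of all tested compounds plus 3 SD, cut at about 30% in these data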;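 note: 0% = DMSO wells and 100% = unlabeled Bim BH3 control peptide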
MCL1 BIM confirm = inhibitors of MCL1 binding to BIM-BH3, confirmation, biochemical, fluorescence polarization, triplicate; 1,700 tested, 61% active; shares compounds with MCL1-BIM inh; GST-MCL1 / FITC-Bim-BH3 fluorescence polarization; AID 2168, 2009; inhibition, % at 10.9 µM;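 active = inhibition above the average of all tested compounds plus 3 SD, cut at about 40% in these data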;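 note: 0% = DMSO wells and 100% = unlabeled Bim-BH3 control peptide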
Keap1 Kelch bind = Keap1 Kelch domain binders by thermal stabilisation, dose response, biophysical, thermal shift, RT-PCR instrument, cherry-pick. shares compounds with Keap1 Nrf2 FP. delta Tm; stronger effect = higher value. max delta Tm, degrees C. 400 tested, 8% active. AID 651823, 2012; in the data active = max delta Tm above about 0.48 degrees C
Sypro dye melt = Sypro Orange dye melt without protein, dose response, artefact control for Keap1-Nrf2 interaction inhibitor project, biochemical, thermal shift counterscreen, cherry-pick | shares compounds with Keap1 Nrf2 FP | Sypro Orange dye-only thermal melt, no protein, delta Tm; top dose 26 µM | delta Tm, degrees C (test concentration not listed) | 140 tested, under 10 active | AID 651858, 2012;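 active = at highest dose tested, delta Tm positive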
E coli Lon conf = E. coli Lon protease inhibitor retest, confirmation, biochemical, fluorescence polarization; shares compounds with eLon inh; purified E. coli Lon; inhibition, % at 7.94 µM; 1,400 tested, 31% active; AID 602230, 2012; in the data active = inhibition above about 16%;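 note: 0% = enzyme with probe and DMSO and 100% = no enzyme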
An asterisk follows results filed as active; x = no result shown; + = active, no number.

SMILES	LANA DNA inh	Bcl-xL primary	eLon inh	MCL1-BIM inh	GLD-1 TGE inh	Keap1 Nrf2 FP	BCLXL inh confirm	MCL1 BIM confirm	E coli Lon conf	others
Cc1nnc(NC(=O)CSc2ncc(-c3ccccc3)[nH]2)s1	1	2	-3	0	4	-7	x	x	x
N#Cc1ccc(Oc2cccc3cccnc23)c([N+](=O)[O-])c1	2	150*	101*	177*	125*	1	33*	51*	13
Cc1cc2cc(C=C(C#N)C#N)c(Cl)nc2cc1C	29	193*	89*	+	163*	10	27	27	39*
O=C1c2ccccc2-c2onc3ccc(Oc4ccccc4)c1c23	11	63*	-19	61*	37*	56*	20	25	x	Keap1 Kelch bind=-0.07;Sypro dye melt=-30
COc1ccc(S(=O)(=O)N2CCCCC2)cc1NC(=O)CSc1nnc(C2CC2)n1C	1	5	-8	-2	8	3	x	x	x
CCC(C(=O)N1CCN(Cc2ccc3c(c2)OCO3)CC1)n1c(=O)[nH]c2ccccc2c1=O (stereo unspecified)	1	4	-11	10	4	-4	x	x	x
CC(C(=O)O)N1C(=O)/C(=C/C=C/c2ccco2)SC1=S (stereo unspecified)	104*	50*	9	83*	-4	13*	58*	87*	x	Keap1 Kelch bind=0.77*;Sypro dye melt=-29
Cc1ccc(S(=O)(=O)N2C[C@@H](C)[C@]3(C2)[C@H](O)[C@H](OC(=O)Nc2c(C)noc2C)C[C@H]2C(=O)N(c4ccccc4)C(=O)[C@H]23)cc1	x	x	1	x	x	x	x	x	x
CCO[C@H]1c2c(ccc3ccc(=O)oc23)OC(C)(C)[C@@H]1O	2	4	1	3	-2	-1	x	x	x
CC1(C)c2ccccc2N(CC(N)=O)C12C=Cc1ccccc1O2 (stereo unspecified)	1	0	8	-2	-6	-5	x	x	x
COc1cccc(CN2CCN(c3nc4nonc4nc3N3CCCCC3)CC2=O)c1	0	6	0	8	10	-1	x	x	x
Fc1cc(F)cc(NC(=S)Nc2ccccc2N2CCOCC2)c1	0	6	-4	10	8	0	x	x	x
CC(C)(C)c1ccccc1OCC(=O)Nc1ccccc1C(=O)NCc1cccnc1	0	0	7	8	11	3	x	x	x
O=C(Nc1ccc(C(=O)N2CCOCC2)cc1)C1CCCC1	0	x	-4	x	x	1	x	x	x
COc1ccc(NC(=O)Nc2ccc([N+](=O)[O-])cc2)cn1	3	68*	20*	71*	46*	5	38*	53*	1
COc1ccc(OC)c(C(=O)c2ccc(C(=O)Nc3cccc4ccccc34)cc2)c1	8	3	-12	-4	4	4	x	x	x
O=C1Nc2ccccc2/C1=C/c1cnc(-c2ccccc2)[nH]1	4	138*	81*	162*	73*	1	102*	117*	30*
O=C(O)c1[nH]c2ccccc2c1C(c1cc(Cl)cc([N+](=O)[O-])c1O)c1c(C(=O)O)[nH]c2ccccc12	10	12	28*	51*	9	-1	10	27	19*
Cn1c(=O)c(Nc2ccc(O)cc2)c2c3c(cccc31)C(=O)c1ccccc1-2	-1	164*	+	+	155*	5	163*	+	121*
Cc1ccc(S(=O)(=O)N2C[C@H]3[C@H]4C(=O)N(c5ccccc5)C(=O)[C@H]4C[C@H](OC(=O)NCC4CCCCC4)[C@@]3(O)C2)cc1	x	x	1	x	x	x	x	x	x
COc1cc2[nH]c(C(=O)N3CCC(Cc4ccccc4)CC3)cc2c(OC)c1OC	1	4	3	2	5	-3	x	x	x
C#CCN1c2ccccc2Sc2cccnc21	0	+	165*	+	93*	-2	27	39	21*
Cc1ccc(NC(=O)c2ccc3c(c2)NC(=O)CS3)nc1	1	4	-12	8	-7	-2	x	x	x
COC(=O)c1c(=O)n(O)c2ccc(OC)cc2[n+]1[O-]	48	169*	142*	198*	146*	24*	138*	178*	88*
Cc1ccc(S(=O)(=O)N(C)c2ccc3c(c2)C(=O)c2ccccc2-3)cc1	x	x	-1	x	x	x	x	x	x
SMILES	LANA DNA inh	Bcl-xL primary	eLon inh	MCL1-BIM inh	GLD-1 TGE inh	Keap1 Nrf2 FP	BCLXL inh confirm	MCL1 BIM confirm	E coli Lon conf	others
COC(=O)C(NC(=O)c1ccccc1)C(C)(C)SCc1ccccc1 (stereo unspecified)	x	x	6	x	x	x	x	x	x
O=C(c1nc2ccccn2c1CNCCCn1nnc2ccccc21)N1CCOCC1	2	10	-5	13	8	-3	x	x	x
COc1cccc(N2C(=O)CC(NNc3nc4ccccc4s3)C2=O)c1 (stereo unspecified)	0	5	3	8	3	0	x	x	x
Clc1ccc(C2=CC(c3ccco3)n3ncnc3N2)cc1 (stereo unspecified)	48	189*	139*	+	141*	28*	51*	76*	75*	Keap1 Kelch bind=-0.02;Sypro dye melt=-34
O=C1/C(=C/C=C/c2ccco2)SC(=S)N1NS(=O)(=O)c1ccccc1	110*	67*	17	83*	-6	28*	45*	73*	x	Keap1 Kelch bind=1.3*
CCN(CC)C(=O)C1=C(C)N(CCC2=CCCCC2)C(=O)C(CC(=O)NCc2cccc3ccccc23)C1 (stereo unspecified)	x	x	1	x	x	x	x	x	x

Screens deposited in PubChem by several laboratories.
